Compound activity as filed in PubChem BioAssay.
Luc counter – Counterscreen for Luciferase (Kinase-Glo TM) Inhibition | Kinase-Glo luciferase, ATP luminescence, 8 min | Potency, µM (titrated, usually from 38.3 µM), usual class: inhibitors | actives 0.28% (n = 200,000); also: nearly all actives have a fitted effect of over 60% in size
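Light output from Kinase-Glo luciferase with luciferin and 10 uM ATP in 50 mM imidazole pH 7.2, KCl, MgCl2, Tween 20, BSA; compound pin-delivered, 8-min ambient incubation, then luminescence read.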
Rab9 promoter act – qHTS Assay for Rab9 Promoter Activators | Huh7 Rab9 promoter-luciferase reporter, luminescence, 24 h | actives 2.8% (n = 320,000) | Potency, µM (top dose mostly 9.22 µM), actives largely listed as activators | AID 485297, 2010; also: nearly all actives have a fitted effect of over 60% in size
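Rab9 promoter-driven luciferase in stably transfected Huh7 cells; 1500 cells/well rested 2 h, exposed to compound in DMSO for 24 h at 37 °C, 5% CO2. Luminescence read 10 min after adding luciferase reagent at ambient temperature.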
SMN2 splice up – qHTS Assay for Enhancers of SMN2 Splice Variant Expression; actives 2.8% (n = 210,000); HEK293 SMN2-luciferase splicing reporter, luminescence, 30-36 h; AID 1458, 2008; Potency, µM (highest dose often 46.1 µM), most hits filed as activators; also: nearly all actives have a fitted effect of over 55% in size
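HEK293 cells carry an SMN2 minigene-luciferase reporter in which exon 7 inclusion puts luciferase in frame. Cells were seeded at 2000 cells/well, attached for 10-12 hours, then exposed to compounds for 30-36 hours at 37C before ONE-Glo luminescence.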
FLuc counter – qHTS profiling assay for firefly luciferase inhibitor/activator using purifed enzyme and Km concentrations of substrates (counterscreen for miR-21 project); Potency, µM (top dose mostly 57.5 µM), hits mostly inhibitors; actives 6.9% (n = 360,000); Luciferin 4-monooxygenase (Photinus pyralis), P08659; purified FLuc, Km substrates, luminescence inhibition; also: nearly all actives have a fitted effect of over 55% in size
Target sequence (P08659 whole entry, looked up): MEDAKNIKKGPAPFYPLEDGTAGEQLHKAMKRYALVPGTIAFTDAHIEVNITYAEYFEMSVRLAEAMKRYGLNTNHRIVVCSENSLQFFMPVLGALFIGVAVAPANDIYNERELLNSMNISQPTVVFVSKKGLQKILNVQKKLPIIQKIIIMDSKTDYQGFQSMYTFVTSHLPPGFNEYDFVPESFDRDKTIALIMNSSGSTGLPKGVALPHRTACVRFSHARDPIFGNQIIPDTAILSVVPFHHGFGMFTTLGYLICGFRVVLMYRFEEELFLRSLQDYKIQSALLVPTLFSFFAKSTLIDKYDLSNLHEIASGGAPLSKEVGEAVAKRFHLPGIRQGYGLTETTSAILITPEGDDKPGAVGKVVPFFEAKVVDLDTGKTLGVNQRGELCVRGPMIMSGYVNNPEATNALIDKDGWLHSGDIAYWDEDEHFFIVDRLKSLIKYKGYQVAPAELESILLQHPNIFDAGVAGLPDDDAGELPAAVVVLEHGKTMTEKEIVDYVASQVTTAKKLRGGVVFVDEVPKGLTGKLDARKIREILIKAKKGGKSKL
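Purified P. pyralis luciferase, 10 nM final, with Km-level 10 uM D-luciferin and 10 uM ATP in 50 mM Tris acetate pH 7.5, 10 mM Mg acetate, 0.01% Tween-20, 0.05% BSA; 6-point qHTS titration about 60 µM downward; luminescence read.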
NPC1 promoter act – qHTS Assay for NPC1 Promoter Activators | Huh7 NPC1 promoter luciferase reporter, 24 h | Potency, µM (titrated, usually from 9.22 µM), usual class: activators | actives 2.4% (n = 320,000); also: nearly all actives have a fitted effect of over 60% in size
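Luminescence from an NPC1 promoter-driven luciferase reporter in stably transfected Huh7 cells was measured after 24 h compound treatment at 37 °C, followed by 10 min ambient incubation with luciferase detection reagent.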
ELG1 genotoxic – qHTS screen for small molecules that induce genotoxicity in human embryonic kidney (HEK293T) cells expressing luciferase-tagged ELG1; actives 1.3% (n = 330,000); Potency, µM (highest dose often 46 µM), most hits filed as activators; AID 504466, 2011; HEK293T ELG1-luciferase reporter, luminescence, 16 h; also: nearly all actives have a fitted effect of over 60% in size
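DMSO vehicle served as control against compound-treated ELG1-luciferase HEK293T cells; exposure lasted 16 hr at 37 °C and 5% CO2, followed by ONE-Glo luminescence detection after 30 min.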
A number is an active result; 0 = inactive; ? = inconclusive; - = no result shown; [ ] = another dose, or the depositor's remark. An excerpt weighted towards active compounds, which were near 7.4% of everything screened. Calls follow the shape of the dose curve; as a rule, active = well fitted curve in the direction sought with a large enough effect; inconclusive = small, poorly fitted or top-dose-only effect, or another doubt; inactive = no such curve, though single readings can be large; an effect the other way counts as inactive or inconclusive.

SMILES	Luc counter	Rab9 promoter act	SMN2 splice up	FLuc counter	NPC1 promoter act	ELG1 genotoxic
Cc1cc(C)c(NC(=O)Cn2c(=O)n(CCCCC(=O)NCc3ccccc3Cl)c(=O)c3ccccc32)c(C)c1	-	-	0	0	-	-
CCCCN=Cc1sc2ccc(OCC)cc2c1O	0	0	0	21.3µM	0	0
O=C(Nc1ccccc1C(=O)N/N=C/c1ccco1)c1ccccc1	?	0	0	21µM	0	0
CCOc1ccc(N(CC(=O)Nc2ccc(OC)cc2)S(C)(=O)=O)cc1	0	?	0	?	?	?
CSc1ccccc1-c1nnc(-c2ccc(C)cc2)o1	0	?	10µM	1.5µM	?	?
COc1cccc(CNC(=O)c2cccn2-c2nnc(N3CCCC3)s2)c1	-	-	-	0	-	-
Cn1cc(C(=O)C(=O)N2CCc3ccccc32)c2ccccc21	-	2.82µM	-	0	3.16µM	?
CCOC(=O)c1ccc(NC(=O)Nc2ccc(Cl)cn2)cc1	0	0	0	0	0	0
CC(=O)Nc1ccc(NC(=O)CSC2=NCCS2)cc1	0	0	0	0	0	0
O=C1CC(SCCO)C(=O)N1c1ccc(Oc2ccccc2)cc1 (configuration not stated)	0	0	0	21µM	0	0
O=C(COC(=O)C12CC3CC(CC(O)(C3)C1)C2)Nc1ccc(Cl)cc1F	-	1.3µM	-	7.6µM	?	?
CCN(Cc1ccccc1)C(=O)Nc1ccc2c(c1)N(C)C(=O)c1ccccc1S2	-	-	-	0	-	-
CCN(c1cccc(C)c1)S(=O)(=O)c1nnc(NC(=O)C2CCCCC2)s1	-	-	-	15.1µM	-	-
COc1ccc(C(=O)Nc2ccc(NC(=O)c3ccccc3)cc2)cc1S(=O)(=O)N1CCOCC1	-	0	-	0	0	0
CC(C)(C)c1nnc(N/N=C/c2ccccc2O)n(N)c1=O	0	0	0	?	0	0
COC(=O)c1cccc(NC(=O)CN2CCc3ccccc3C2)c1	-	0	-	0	0	0
Cc1cccc(C)c1OCc1cc(C(=O)N2CCC(c3ccccc3)CC2)no1	-	?	-	?	?	0
CCOC(=O)c1ccc2nc3c(cc2c1)CCS3	0	0	0	19µM	?	?
CN1CCN(C(=O)CN(C)S(=O)(=O)c2ccc3ccccc3c2)CC1	0	0	-	0	0	0
CCN(CC)c1ccc(NC(=O)c2ccc(Br)o2)cc1	0	0.79µM	11µM	5.4µM	1.6µM	?
O=[N+]([O-])c1cccc(-c2ccc(SCc3cccnc3)nn2)c1	0	?	0	?	0	0
COC(=O)C1C(=O)c2c([nH]c(C(=O)OC3CCCC3)c2C)CC1C (configuration not stated)	0	-	14µM	2.4µM	-	-
O=C(COc1ccccc1)Nc1cccc(S(=O)(=O)N2CCCC2)c1	-	0	-	0	0	0
CC1(C)CCC[C@]2(C)[C@H]3Cc4cc(O)ccc4O[C@]3(C)CC[C@@H]12	-	-	-	-	-	0
Oc1ccc(CNc2cccc(C(F)(F)F)c2)c2cccnc12	-	0	-	0	0	-
SMILES	Luc counter	Rab9 promoter act	SMN2 splice up	FLuc counter	NPC1 promoter act	ELG1 genotoxic
COc1cc(OC)c(NC(=O)c2nn(C)c3c2COc2ccccc2-3)cc1Cl	-	-	-	0	-	-
O=C(Nc1nc2ccc([N+](=O)[O-])cc2s1)C1CCCO1 (configuration not stated)	0	2.2µM	?	15µM	?	?
Cc1c(C(=O)O/N=C(\N)c2ccccn2)cccc1[N+](=O)[O-]	-	0.794µM	-	0.301µM	3.16µM	2.06µM
CCN(CC)c1ccc(NC(=O)CN2C(=O)c3cccnc3Sc3ccccc32)c(C)c1	-	-	-	0	-	-
Cc1ccc2nc(N3C(=O)C(O)=C(C(=O)c4ccco4)C3c3cccs3)sc2c1 (configuration not stated)	0	0	0	17µM	0	0
CCOC(=O)c1c(C)[nH]c(C(=O)COC(=O)c2oc3ccccc3c2C)c1C	0	0	0	0	0	0
O=C1CC(c2ccccc2)CC(O)=C1C=Nc1cccc(Cl)c1 (configuration not stated)	0	0	0[1.84 µM]	7.6µM	0	0
COc1cccc(C2=CC(c3cccs3)n3nnnc3N2)c1 (configuration not stated)	0	0	0	0	0	16µM
Cc1cc(C(=O)COC(=O)c2ccccc2Br)c(C)n1CC1CCCO1 (configuration not stated)	-	0	-	0.11µM	0	?
COc1ccc(C2=NOC(C(=O)N3CCCc4ccccc43)C2)cc1 (configuration not stated)	0	0	0	13µM	0	0
N/C(=N\OC(=O)c1ccc(Cl)cc1)c1cccnc1	0	0	0	1.3µM	0	8.9µM
CCCCC(=O)Nc1cccc(-c2cn3ccsc3n2)c1	0	0	0	15µM	0	0
COc1cc(OC)cc(C(=O)Nc2cccc(C(C)=O)c2)c1	?	0	0	?	0	?
O=C(N/N=C/c1cccc2ccccc12)c1cc(C2CC2)[nH]n1	-	0	-	10.7µM	0	0
COc1ccc(/C(N)=N/OC(=O)c2cccc([N+](=O)[O-])c2)cc1OC	0	0	0	?	0	?
C=CCn1c(COc2ccccc2)nnc1SCC(=O)Nc1ccc2c(c1)OCCO2	0	0	0	0	0	0
CC(=O)Nc1ccc(NC(=O)C(C)OC(=O)/C(C#N)=C/c2ccc(N(C)C)cc2)cc1 (configuration not stated)	-	?	-	9.5µM	0	18µM
N#C/C(=N/Nc1ccc([N+](=O)[O-])cc1)C(=N)N1CCCCC1	0	0.56µM	3.2µM	9.5µM	1µM	?
C=C(c1ccccc1)c1ccccc1N	-	0	-	0	0	0
COCCN1C(=O)C(=O)/C(=C(/O)c2ccc(S(=O)(=O)N3CCCCC3)cc2)C1c1ccc(OC)cc1 (configuration not stated)	-	0	-	0	0	0
COCCCN=C1NN=C(c2cc(C)n(-c3ccccc3F)c2C)CS1	0	0.32µM	0	2.4µM	?	0
Cc1ccc(-c2csc(NC(=O)c3ccccc3F)c2C(=O)O)cc1	-	0[1.84 µM]	-	21µM	?	0
Cn1cccc1C(=O)OCc1nc2ccccc2c(=O)[nH]1	-	-	-	-	-	0
O=C(Nc1nncs1)c1cc2c(s1)CCC2	0	2.8µM	?	6.7µM	?	?
O=C(Cn1c(=O)c2cccn2c2ccc(F)cc21)NCc1cccc(Cl)c1	-	-	-	0	-	-
COc1cc(/C=N/N=C(/C(=O)c2ccccc2)c2ccccc2)cc(OC)c1O	0	0	0	0	0	0
Cc1ccccc1NC(=O)CSc1nnc(NC(=O)c2ccco2)s1	-	0	-	26.9µM	0	0
ON=C1CCCCC1	-	-	0	-	-	-
O=C(Nc1ccc2c(c1)OCCO2)C(=O)c1c[nH]c2ccccc12	-	0.1µM	-	0.19µM	?	?
COc1ccc(CNC(=O)Cc2ccc(NC(=O)C3=C(C)OCCS3)cc2)cc1	-	?	-	1.2µM	0	16.4µM
